This note sets out measurements from ChEMBL document CHEMBL4513147, “CO-ADD screening of Armstrong State University (GA, USA) compounds”.

Structures are written as SMILES. Entries with a potency or affinity are not part of this list.

The test system of the assay is Klebsiella pneumoniae. The note with it: Concentration 32 ug.mL-1; ASSAY_TEST Inhibition of Bacterial Growth; detection method Absorption (OD600); MEDIA CAMHB; plate type 384well; NBS; CORNING #3640; time 18 hr.
For `CC(C)(C)OC(=O)N1CC(=Cc2ccoc2)C(=O)/C(=C/c2ccoc2)C1`, the Inhibition came to 21.57%. The result for `COc1ccc2c(c1)CCC(=Cc1cncc(Br)c1)C2=O` reads 10.09%; that for `COc1cccc2c1CCC(=Cc1ccoc1)C2=O`, 11.44%.

As to `COc1ccc2c(c1)CCC(=Cc1cccnc1Cl)C2=O`, the Inhibition is 12.5%.

With `COc1ccc2c(c1)CCC(=Cc1ccoc1)C2=O`, the Inhibition turned out to be 11.83%. In the case of `COc1ccc2c(c1)CCC(=Cc1ccco1)C2=O` it was 10.81%. With `COc1ccc2c(c1)C(O)C(=Cc1cccnc1Cl)CC2` (stereo unspecified), the Inhibition is on record as 10.57%.

`COc1ccc2c(c1)C(=O)C(=Cc1cccnc1Cl)CC2`: the Inhibition worked out at 12.62%. Regarding `COc1ccc2c(c1)C(=O)C(=Cc1cccnc1Br)CC2`, the Inhibition is reported as 8.16%. In the case of `COc1ccc2c(c1)C(=O)C(=Cc1cncc(Br)c1)CC2` it was 11.33%. The result for `COc1ccc2c(c1)C(=O)C(=Cc1cnccc1OC)CC2` reads 13.46%. The result for `COc1ccc2c(c1)CCC(=Cc1ccncc1)C2=O` reads 14.05%; that for `COc1ccc2c(c1)C(=O)C(=Cc1cccnc1Cl)CC2.Cl`, 17.3%; that for `COc1ccc2c(c1)C(=O)C(=Cc1cccc(C=C3CCc4ccc(OC)cc4C3=O)c1)CC2`, 10.58%. For `CC(C)(C)OC(=O)N1CC(=Cc2ccco2)C(=O)/C(=C/c2ccco2)C1`, the Inhibition amounted to 8.12%.

For the compound `COc1ccc2c(c1)CCC(=Cc1cccnc1Br)C2=O`, the Inhibition is 13.02%. In the case of `COc1ccc(/C=C/C(=O)c2ccc(OCc3ccc(Br)cc3)cc2)cc1OC`, the Inhibition was 12.55%. The result for `COc1ccc2c(c1)C(=O)C(=Cc1ccccn1)CC2` reads 11.4%; that for `COc1ccc2c(c1)CCC(=Cc1cccnc1)C2=O`, 16.02%; that for `Cc1ccc(C=C2CN(C(=O)OC(C)(C)C)C/C(=C\c3ccc(C)cc3C)C2=O)c(C)c1`, 13.54%. In the case of `COc1ccc2c(c1)C(=O)C(=Cc1ccoc1)CC2` it was 17.88%; in that of `COc1cc2c(cc1OC)C(=O)C(=Cc1ccco1)CC2`, 12.89%. On to `COc1ccc2c(c1)CCC(=Cc1cnccc1OC)C2=O`, for which the Inhibition turned out to be 11.4%. The result for `COc1cccc2c1CCC(=Cc1ccco1)C2=O` reads 9.39%; that for `COc1cc2c(cc1OC)C(=O)C(=Cc1ccoc1)CC2`, 14.64%. The result for `COc1ccc2c(c1)C(=O)C(=Cc1cccnc1)CC2` reads 13.34%; that for `COc1ccc2c(c1)C(=O)C(=Cc1cccnc1OC)CC2`, 14.75%; that for `COc1ccc2c(c1)CCC(=Cc1ccc(OC)nc1)C2=O`, 13.52%. The result for `COc1cccc2c1CCC(=Cc1cccc(C=C3CCc4c(OC)cccc4C3=O)c1)C2=O` reads 0.44%; that for `COc1ccc2c(c1)C(=O)C(=Cc1ccco1)CC2`, 14.42%; that for `COc1ccc2c(c1)CCC(=Cc1ccccn1)C2=O`, 8.96%.

One may read the Inhibition as the drop in the measured response relative to a control, in per cent. A lower Inhibition goes with little suppression.
